“And” between values parts separate entries of the source, which are not always exact repeats. Equal values may be shown once. The campaign covered roughly 5,500 compounds. About 2,000 (36%) were called active. Not shown: some 18% with an inconclusive outcome. No stated cut-off is given here; in the data, active means normalized growth mostly below about 0.91 (no sharp cut-off); inconclusive means no clear call, values can overlap the other calls; inactive means mostly above about 0.92. This is one part of the list.
Assay: chemical genetic growth profiling, strain panel (AID 1159580);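 further: tested at 20 µM; growth read once vehicle control cultures reached saturation at 30 °C; 1 = growth at the plate median or of vehicle wells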
Conditions: S. cerevisiae deletion strains, growth OD

Measured: normalized growth

Nc1ccc(C(=O)NCC(=O)O)cc1
inactive: locus YAL021C, strain ccr4, stronger effect = lower value 1.02 | locus YAL026C, strain drs2, stronger effect = lower value 1.02 | locus YAL030W, strain snc1, stronger effect = lower value 0.998 | locus YBL061C, strain skt5, stronger effect = lower value 1.01 | locus YBR009C, strain hhf1, stronger effect = lower value 1.01 | locus YBR021W, strain FUR4, stronger effect = lower value 1.01 | locus YBR023C, strain chs3, stronger effect = lower value 1.02 | locus YBR171W, strain sec66, stronger effect = lower value 1.02 | locus YBR229C, strain ROT2, stronger effect = lower value 1 | locus YBR231C, strain swc5, stronger effect = lower value 1.01 | locus YBR279W, strain paf1, stronger effect = lower value 1.01 | locus YCL011C, strain gbp2, stronger effect = lower value 1.02 | locus YCL016C, strain dcc1, stronger effect = lower value 1.02 | locus YCL029C, strain bik1, stronger effect = lower value 1 | locus YCL069W, strain vba3, stronger effect = lower value 1 | locus YCR088W, strain abp1, stronger effect = lower value 1.01 | locus YDL005C, strain med2, stronger effect = lower value 1.01 | locus YDL035C, strain GPR1, stronger effect = lower value 1.01 | locus YDL040C, strain nat1, stronger effect = lower value 1 | locus YDL074C, strain BRE1, stronger effect = lower value 0.992 | locus YDL101C, strain DUN1, stronger effect = lower value 1 | locus YDL134C, strain PPH21, stronger effect = lower value 1.01 | locus YDL185W, strain tfp1, stronger effect = lower value 1.01 | locus YDL192W, strain arf1, stronger effect = lower value 1.01 | locus YDR001C, strain nth1, stronger effect = lower value 1.01 | locus YDR069C, strain doa4, stronger effect = lower value 1 | locus YDR101C, strain arx1, stronger effect = lower value 0.993 | locus YDR137W, strain rgp1, stronger effect = lower value 1.02 | locus YDR150W, strain NUM1, stronger effect = lower value 1.01 | locus YDR159W, strain sac3, stronger effect = lower value 0.979 | locus YDR162C, strain NBP2, stronger effect = lower value 1.01 | locus YDR195W, strain ref2 0.999 | locus YDR297W, strain sur2, stronger effect = lower value 1.02 | locus YDR318W, strain mcm21, stronger effect = lower value 1.02 | locus YDR334W, strain swr1, stronger effect = lower value 1.04 | locus YDR335W, strain msn5, stronger effect = lower value 1.02 | locus YDR388W, stronger effect = lower value 1 | locus YDR392W, strain spt3, stronger effect = lower value 1.03 | locus YDR502C, strain sam2, stronger effect = lower value 1.01 | locus YEL003W, strain gim4, stronger effect = lower value 1.02 | locus YEL037C, strain rad23, stronger effect = lower value 0.998 | locus YEL061C, strain CIN8 (second series), stronger effect = lower value 1.01 | locus YEL061C, strain CIN8, stronger effect = lower value 1 | locus YER015W, strain faa2, stronger effect = lower value 0.996 | locus YER016W, strain bim1, stronger effect = lower value 1.02 | locus YER110C, stronger effect = lower value 1.02 | locus YER111C, strain swi4, stronger effect = lower value 0.996 | locus YER155C, strain BEM2 (second series), stronger effect = lower value 1.02 | locus YER155C, strain BEM2, stronger effect = lower value 0.994 | locus YER167W, strain BCK2, stronger effect = lower value 1.01 | locus YFR010W, strain ubp6, stronger effect = lower value 0.999 | locus YGL078C, strain dbp3, stronger effect = lower value 1.02 | locus YGL086W, strain mad1, stronger effect = lower value 1.01 | locus YGL167C, strain pmr1, stronger effect = lower value 1.02 | locus YGL173C, strain kem1, stronger effect = lower value 1.01 | locus YGL227W, strain vid30, stronger effect = lower value 1 | locus YGL240W, strain doc1, stronger effect = lower value 0.993 | locus YGL248W, strain PDE1, stronger effect = lower value 0.992 | locus YGL253W, strain hxk2, stronger effect = lower value 1.02 | locus YGR135W, strain pre9, stronger effect = lower value 1.04 | locus YGR229C, strain SMI1, stronger effect = lower value 0.99 | locus YGR252W, strain gcn5, stronger effect = lower value 1.01 | locus YHR013C, strain ard1, stronger effect = lower value 1.03 | locus YHR027C, strain rpn1, stronger effect = lower value 1.02 | locus YHR030C, strain SLT2, stronger effect = lower value 1.01 and 0.968 | locus YHR079C, strain IRE1 (second series), stronger effect = lower value 1.01 | locus YHR079C, strain IRE1, stronger effect = lower value 0.971 | locus YHR094C, strain hxt1, stronger effect = lower value 1.01 | locus YHR129C, strain ARP1, stronger effect = lower value 1 | locus YHR142W, strain chs7, stronger effect = lower value 1.02 | locus YHR200W, strain rpn10, stronger effect = lower value 1.02 | locus YIL066C, strain RNR3, stronger effect = lower value 1 | locus YIL073C, strain SPO22, stronger effect = lower value 1.05 | locus YIL125W, strain kgd1, stronger effect = lower value 1.01 | locus YIR030C, strain dcg1, stronger effect = lower value 1 | locus YJL092W, strain hpr5, stronger effect = lower value 1.02 | locus YJL095W, strain BCK1 (second series), stronger effect = lower value 1.01 | locus YJL095W, strain BCK1, stronger effect = lower value 0.985 and 0.967 | locus YJL115W, strain asf1, stronger effect = lower value 1.02 | locus YJL129C, strain trk1, stronger effect = lower value 1.02 | locus YJL134W, strain LCB3, stronger effect = lower value 1 | locus YJL154C, strain vps35, stronger effect = lower value 1 | locus YJL164C, strain tpk1, stronger effect = lower value 1.01 | locus YJL166W, strain qcr8, stronger effect = lower value 1.03 | locus YJL168C, strain set2, stronger effect = lower value 1 | locus YJL187C, strain SWE1 (second series), stronger effect = lower value 0.982 | locus YJR043C, strain POL32, stronger effect = lower value 1.01 | locus YJR066W, strain TOR1, stronger effect = lower value 0.928 | locus YJR075W, strain HOC1, stronger effect = lower value 0.999
